PubChem BioAssay (NCI)
About 83,000 compounds went through this panel and 20% of them were active in at least one assay; those are over-represented in the sample as a whole.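 Single-dose data. Exposure time 48 hours. Values below 10 considered active.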 Values without a mark were called inactive. Activity calls are given as the source filed them.

Key:
Experiment in all cases: NCI-60 one-dose screen, 48 h (100 = growth as untreated, 0 = no growth, -100 = all killed)
Conditions in all cases: 10 µM
[1] = system: SK-MEL-2 melanoma
[2] = system: EKVX NSCLC
[3] = system: SN12C renal
[4] = system: UO-31 renal
[5] = system: TK-10 renal
[6] = system: ACHN renal
[7] = system: CAKI-1 renal
[8] = system: A498 renal
[9] = system: MOLT-4 leukemia
[10] = system: CCRF-CEM leukemia

Row | Compound | growth [1] | growth [2] | growth [3] | growth [4] | growth [5] | growth [6] | growth [7] | growth [8] | growth [9] | growth [10]
1 | C/C(=C\c1ccc(O)cc1O)c1ccc2ccc(O)cc2[o+]1 | 91.1% | 68.1% | 44.9% | 50.7% | 116% | 45% | 58.5% | 147% | 29.3% | 
2 | Cc1ccc(-c2ccc(SCC(=O)Nc3ccc(Cl)c(C(F)(F)F)c3)nn2)cc1 | 12.8% | 36.7% | 35.2% |  | 59.8% | 43.4% | 41.7% | 80.3% | 8.91% (active) | 19.8%
3 | Cc1ccc(C(=O)N/C(=C2/OCCN2C)[P+](c2ccccc2)(c2ccccc2)c2ccccc2)cc1 | 81.1% | 75.4% | 86% | 85.4% | 102% | 114% | 102% | 122% | 84.4% | 
4 | CC1(c2ccccc2)NC(=O)N(CC(=O)Nc2ccc(C(=O)/C=C/c3ccc(Br)cc3)cc2)C1=O (stereo not given) | 52.3% | 55% | 51.2% | 34.3% | 76.7% | 35% | 39.5% | 71.1% | 13.9% | 
5 | CCCCCCCCCCCCCCCCCCCC(=O)NCCc1c[nH]c2ccc(OC(=O)NOCCOCCOCCOCCOCCOCCOCCOCCOCCOCCOCCOCCOCCOCCOCCOCCOCCOCCOCCOCCOCCOCCOC)cc12 | -68.5% (active) | 35.6% | -17.4% (active) | 61.8% | 51.2% | 40.7% | 7.27% (active) | 63.1% | -11.7% (active) | 
6 | C/C(=N\N=C\c1ccc(Cl)c([N+](=O)[O-])c1)c1ccc2c(c1)Nc1ccccc1S2 | 69.4% | 48% | 37.2% |  | 77% | 45.6% | 60.3% | 91.8% | 40.3% | 56.4%
7 | CCOC(=O)CNC(=O)CN(Cc1ccccc1)C(=O)[C@@]1(C)CCC[C@]2(C)[C@H]3CC4C(C(C)C)=C[C@]3(CC[C@H]21)[C@@H]1C(=O)CCC(=O)[C@H]41 | 47.4% | 66.2% | 50% | 47.9% | 98.1% | 52.9% | 81.3% | 120% | 15.8% | 
8 | COc1ccc2[nH]c(O)c(N=NC(=O)COc3ccc(NC(=O)Nc4ccc(Cl)c(Cl)c4)cc3)c2c1 | 14.5% | 31.9% | -42% (active) |  | 15.5% | 57% | 60.7% | -1.89% (active) |  | 20.8%
9 | CCCn1c(=O)c2[nH]c(-c3ccc(OCc4nc5ccccc5[nH]4)cc3)nc2n(CCC)c1=O | 81.6% | 55.7% | 2.85% (active) | 35.7% | 17.4% | 32.4% | 39.1% | -10.5% (active) | 70.7% | 
10 | COc1ccc(CN2[C@H](C(=O)NCCCCCCC(=O)NO)Cc3c([nH]c4ccccc34)[C@H]2C2CC2)cc1 | -16.7% (active) | 16.8% | 7.85% (active) |  | -19.7% (active) | 0.712% (active) | 4% (active) | -38.3% (active) | 12.2% | 19.7%
11 | COc1ccc(C(=O)Nc2ccc(-c3ccc4c(c3)NC(=O)/C4=C\c3ccc[nH]3)cc2)cc1 | 99.5% | 7.85% (active) | 64.9% | 81.3% | 98.8% | 60.7% | 72.7% | 118% | 55.6% | 
12 | CCOC(=O)C1NN(c2ccc(S(N)(=O)=O)cc2)c2nc3nc(-c4cccs4)cc(-c4cccs4)c3c(=O)n21 (stereo not given) | 101% | 91.8% | 90.2% | 82.9% | 100% | 64.9% | 59.1% | 120% | 78.7% | 
13 | Clc1ccc2c(N/N=C/c3c[nH]c4ccc(Br)cc34)ccnc2c1 | -93% (active) | -93% (active) | -56.3% (active) | -95.8% (active) | -67.2% (active) | -90.8% (active) | -94% (active) | -77% (active) | -48.7% (active) | 
14 | Brc1ccc(N/N=C/c2c[nH]c3ccccc23)nc1 | 83.6% | 24.4% | 15.3% |  | 70% | 27.5% | 25.9% | 43% | 18% | 6.57% (active)
